# Measurements reported in publication PMC11062922 (Nature Chemical Biology, 2023).
# Like-named read-outs stand apart in the source and are kept apart here.
# Tests used:
# [1] = system: AAK1; set-up: species or system human, MV4-11 + K-562 + COLO205 + SK-N-BE2 + OVCAR-8; details: read-out: apparent Kd, n = 1
# [2] = system: BMP2K; set-up: species or system human, MV4-11 + K-562 + COLO205 + SK-N-BE2 + OVCAR-8; details: read-out: apparent Kd, n = 1
# [3] = system: CSNK2A1;CSNK2A3; set-up: species or system human, MV4-11 + K-562 + COLO205 + SK-N-BE2 + OVCAR-8; details: read-out: apparent Kd, n = 1
# [4] = system: CSNK2A2; set-up: species or system human, MV4-11 + K-562 + COLO205 + SK-N-BE2 + OVCAR-8; details: read-out: apparent Kd, n = 1
# [5] = system: FLT4; set-up: species or system human, MV4-11 + K-562 + COLO205 + SK-N-BE2 + OVCAR-8; details: read-out: apparent Kd, n = 1
# [6] = system: GAK; set-up: species or system human, MV4-11 + K-562 + COLO205 + SK-N-BE2 + OVCAR-8; details: read-out: apparent Kd, n = 1
# [7] = system: GSK3A; set-up: species or system human, MV4-11 + K-562 + COLO205 + SK-N-BE2 + OVCAR-8; details: read-out: apparent Kd, n = 1
# [8] = system: GSK3B; set-up: species or system human, MV4-11 + K-562 + COLO205 + SK-N-BE2 + OVCAR-8; details: read-out: apparent Kd, n = 1
# [9] = system: PAK4; set-up: species or system human, MV4-11 + K-562 + COLO205 + SK-N-BE2 + OVCAR-8; details: read-out: apparent Kd, n = 1
# [10] = system: PKN3; set-up: species or system human, MV4-11 + K-562 + COLO205 + SK-N-BE2 + OVCAR-8; details: read-out: apparent Kd, n = 1;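 for IC50: NanoBRET target engagement in HEK293T cells transiently expressing full-length PKN3 with C-terminal NanoLuc, displacement of fluorescent tracer K5 (500 nM), BRET read after 2 h equilibration at 37 °C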
# [11] = system: PRKAG1; set-up: species or system human, MV4-11 + K-562 + COLO205 + SK-N-BE2 + OVCAR-8; details: read-out: apparent Kd; compound concentrations: 100 nM and 1000 nM (sheet 'Samples'), CATDS: 2.3560969184091798E-2; n = 1
# [12] = biological target: Q6ZSR9 (human, UniProt Q6ZSR9); set-up: species or system MV4-11 + K-562 + COLO205 + SK-N-BE2 + OVCAR-8; details: read-out: apparent Kd, n = 1
# Chain of Q6ZSR9 (Q6ZSR9 whole entry, looked up): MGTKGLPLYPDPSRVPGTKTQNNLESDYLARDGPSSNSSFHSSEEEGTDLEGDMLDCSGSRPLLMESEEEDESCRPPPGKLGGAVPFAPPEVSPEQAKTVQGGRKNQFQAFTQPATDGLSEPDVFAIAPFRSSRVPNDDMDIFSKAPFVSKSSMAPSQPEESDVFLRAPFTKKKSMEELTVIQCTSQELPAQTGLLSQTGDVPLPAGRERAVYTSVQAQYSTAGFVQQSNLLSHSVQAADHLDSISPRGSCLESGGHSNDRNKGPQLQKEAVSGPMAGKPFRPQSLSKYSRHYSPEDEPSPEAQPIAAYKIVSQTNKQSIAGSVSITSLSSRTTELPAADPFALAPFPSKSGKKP
# [13] = system: SIK2; set-up: species or system human, MV4-11 + K-562 + COLO205 + SK-N-BE2 + OVCAR-8; details: read-out: apparent Kd, n = 1
# [14] = system: PKN3; details: hek293t cells;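 for IC50: NanoBRET target engagement in HEK293T cells transiently expressing full-length PKN3 with C-terminal NanoLuc, displacement of fluorescent tracer K5 (500 nM), BRET read after 2 h equilibration at 37 °C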
# [15] = system: CLK1; set-up: species or system human, MV4-11 + K-562 + COLO205 + SK-N-BE2 + OVCAR-8; details: read-out: apparent Kd; compound concentrations:100 nM and 1000 nM (sheet 'Samples'); n = 1
# [16] = system: CLK4; set-up: species or system human, MV4-11 + K-562 + COLO205 + SK-N-BE2 + OVCAR-8; details: read-out: apparent Kd; compound concentrations:100 nM and 1000 nM (sheet 'Samples'); n = 1
# [17] = system: MELK; set-up: species or system human, MV4-11 + K-562 + COLO205 + SK-N-BE2 + OVCAR-8; details: read-out: apparent Kd; compound concentrations:100 nM and 1000 nM (sheet 'Samples'); n = 1
# [18] = system: NUAK1; set-up: species or system human, MV4-11 + K-562 + COLO205 + SK-N-BE2 + OVCAR-8; details: read-out: apparent Kd; compound concentrations:100 nM and 1000 nM (sheet 'Samples'); n = 1
# [19] = system: PKN1; set-up: species or system human, MV4-11 + K-562 + COLO205 + SK-N-BE2 + OVCAR-8; details: read-out: apparent Kd, n = 1
# [20] = system: RET; set-up: species or system human, MV4-11 + K-562 + COLO205 + SK-N-BE2 + OVCAR-8; details: read-out: apparent Kd; compound concentrations:100 nM and 1000 nM (sheet 'Samples'); n = 1
# [21] = compound concentrations:100 nM and 1000 nM (sheet 'Samples')
structure (smiles),measurement,setting,value
CN(c1ccc(NC(=O)N2CCN(CCCN3CCOCC3)CC2)cc1)c1ccnc(Nc2ccc(CS(C)(=O)=O)cc2)n1.Cl [GW830899A],potency estimated from few doses,"[1]; compound concentrations: 100 nM and 1000 nM (sheet 'Samples'), CATDS: 3.8742372830354199E-2",411 nM
same,potency estimated from few doses,"[2]; compound concentrations: 100 nM and 1000 nM (sheet 'Samples'), CATDS: 2.31268992433276E-2",1070 nM
same,potency estimated from few doses,"[3]; compound concentrations: 100 nM and 1000 nM (sheet 'Samples'), CATDS: 1.98938138742078E-2",1550 nM
same,potency estimated from few doses,"[4]; compound concentrations: 100 nM and 1000 nM (sheet 'Samples'), CATDS: 2.19439033786193E-2",1210 nM
same,potency estimated from few doses,"[5]; compound concentrations: 100 nM and 1000 nM (sheet 'Samples'), CATDS: 1.9888583471378E-2",1550 nM
same,potency estimated from few doses,"[6]; compound concentrations: 100 nM and 1000 nM (sheet 'Samples'), CATDS: 3.3242042513279398E-2",528 nM
same,potency estimated from few doses,"[7]; compound concentrations: 100 nM and 1000 nM (sheet 'Samples'), CATDS: 3.3329188882870099E-2",525 nM
same,potency estimated from few doses,"[8]; compound concentrations: 100 nM and 1000 nM (sheet 'Samples'), CATDS: 2.6554458888549098E-2",796 nM
same,potency estimated from few doses,"[9]; compound concentrations: 100 nM and 1000 nM (sheet 'Samples'), CATDS: 2.0205846564267299E-2",1490 nM
same,potency estimated from few doses,"[10]; compound concentrations: 100 nM and 1000 nM (sheet 'Samples'), CATDS: 1.8045605554117099E-2",2080 nM
same,potency estimated from few doses,[11],1020 nM
same,potency estimated from few doses,"[12]; compound concentrations: 100 nM and 1000 nM (sheet 'Samples'), CATDS: 2.6002877269984698E-2",831 nM
same,potency estimated from few doses,"[13]; compound concentrations: 100 nM and 1000 nM (sheet 'Samples'), CATDS: 2.0988983059189802E-2",1350 nM
Fc1ccc(-c2c(-c3ccncc3)[nH]c3cccnc23)cc1 [RO1153853-000],potency estimated from few doses,"[10]; compound concentrations: 100 nM and 1000 nM (sheet 'Samples'), CATDS: 0.27237296502427",55.8 nM
same,IC50,"[14]; read-out: Average, SD, n = 4",2.36 µM
same,IC50,[14]; read-out: Rep 1,8.03 µM
same,IC50,[14]; read-out: Rep 2,0.951 µM
same,IC50,[14]; read-out: Rep 3,0.164 µM
same,IC50,[14]; read-out: Rep 4,0.295 µM
NCCNS(=O)(=O)c1ccc(-c2ccnc3[nH]ccc23)cc1 [GSK977617A],potency estimated from few doses,[1]; [21],429 nM
same,potency estimated from few doses,[2]; [21],817 nM
same,potency estimated from few doses,[15],294 nM
same,potency estimated from few doses,[16],413 nM
same,potency estimated from few doses,[3]; [21],782 nM
same,potency estimated from few doses,[4]; [21],766 nM
same,potency estimated from few doses,[5]; [21],1050 nM
same,potency estimated from few doses,[6]; [21],280 nM
same,potency estimated from few doses,[7]; [21],257 nM
same,potency estimated from few doses,[8]; [21],361 nM
same,potency estimated from few doses,[17],866 nM
same,potency estimated from few doses,[18],1100 nM
same,potency estimated from few doses,[9]; [21],652 nM
same,potency estimated from few doses,[19]; [21],485 nM
same,potency estimated from few doses,[10]; [21],444 nM
same,potency estimated from few doses,[12]; [21],450 nM
same,potency estimated from few doses,[20],569 nM
same,potency estimated from few doses,[13]; [21],560 nM
CCn1c(-c2nonc2N)nc2c(C#CCN)ncc(OCCCN)c21.O=C(O)C(F)(F)F [GSK561866B],potency estimated from few doses,"[19]; compound concentrations: 100 nM and 1000 nM (sheet 'Samples'), CATDS: 0.15879588217707499",65.5 nM
same,potency estimated from few doses,"[10]; compound concentrations: 100 nM and 1000 nM (sheet 'Samples'), CATDS: 0.49894757840635401",5.21 nM
same,IC50,"[14]; read-out: Average, SD, n = 4",7.97 µM
same,IC50,[14]; read-out: Rep 1,13 µM
same,IC50,[14]; read-out: Rep 2,11.2 µM
same,IC50,[14]; read-out: Rep 3,4.91 µM
same,IC50,[14]; read-out: Rep 4,2.81 µM
